TRPV1 potentiator: potentiators of human vanilloid receptor 1 (TRPV1). 320,000 tested, 0.02% active. AID 540277. Q8NER1. TRPV1-expressing cells, Fluo-8 calcium influx, capsaicin EC20 potentiation. potentiation, % at 8.33 µM; in the data active = potentiation above about 80%; inconclusive = between about 30% and that limit; also: 0% is about no effect
Target sequence (Q8NER1 whole entry, looked up): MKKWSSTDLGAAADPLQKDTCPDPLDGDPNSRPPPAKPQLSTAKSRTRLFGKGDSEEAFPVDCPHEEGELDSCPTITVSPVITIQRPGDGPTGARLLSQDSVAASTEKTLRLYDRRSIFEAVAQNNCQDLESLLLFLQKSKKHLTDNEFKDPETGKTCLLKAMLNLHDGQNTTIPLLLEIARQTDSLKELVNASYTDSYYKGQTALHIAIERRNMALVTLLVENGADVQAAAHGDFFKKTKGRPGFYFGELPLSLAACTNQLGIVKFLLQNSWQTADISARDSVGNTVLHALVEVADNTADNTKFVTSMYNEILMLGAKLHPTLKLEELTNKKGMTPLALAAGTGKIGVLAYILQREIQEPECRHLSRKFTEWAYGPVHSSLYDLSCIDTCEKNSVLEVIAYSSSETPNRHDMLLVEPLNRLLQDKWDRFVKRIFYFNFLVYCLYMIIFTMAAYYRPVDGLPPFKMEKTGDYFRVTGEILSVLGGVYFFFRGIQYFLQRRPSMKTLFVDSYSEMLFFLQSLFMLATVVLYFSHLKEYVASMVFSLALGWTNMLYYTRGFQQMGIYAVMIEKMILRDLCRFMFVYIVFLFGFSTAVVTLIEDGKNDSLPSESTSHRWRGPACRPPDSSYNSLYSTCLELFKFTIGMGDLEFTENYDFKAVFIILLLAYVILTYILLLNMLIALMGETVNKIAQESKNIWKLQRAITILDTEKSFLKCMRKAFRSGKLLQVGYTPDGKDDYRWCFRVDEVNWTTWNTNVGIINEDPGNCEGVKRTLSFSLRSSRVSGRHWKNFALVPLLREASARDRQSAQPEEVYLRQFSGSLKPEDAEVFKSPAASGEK
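Cells expressing TRPV1 were dye-loaded with Fluo-8 and read kinetically: 10 s baseline, 3 min after compound (agonist portion), then 2 min after EC20 capsaicin (allosteric enhancer portion). Calcium-bound dye fluorescence at 480/520 nm.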
KCNH2 3.1 block: KCNH2 3.1 (human) potassium channel inhibition | activity change, % (tested at about 1.8 µM) | U2OS KCNH2 3.1, thallium flux FluxOr; stronger effect = lower value | 340,000 tested, 0.95% active;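 active = maximum activity change below -70%; inconclusive = maximum activity change from -70% to -50%; inactive = maximum activity change above -50%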;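 also: thallium influx rate constant from kinetic fluorescence after stimulation buffer; % is scaled to controls: 0 for no effect and ±100 for the full control effect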
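FluxOr-based Tl+ influx in U2OS cells transduced with KCNH2 3.1 virus; rate constants normalized to DMSO controls.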
MBNL1 CUG block: blocks human MBNL1 binding to CUG repeat RNA. TR-FRET MBNL1-His/biotin-(CUG)12 binding, 665/545 ratio. Potency, µM (series often up to 57.5 µM), for the others: at the highest dose activity change, negative = inhibition, actives largely listed as inhibitors. 280,000 tested, 0.036% active. AID 2675; active = well fitted inhibition curve with a large enough effect in the signal ratio, with a control signal flat, not every such curve was filed as active; inconclusive = small, poorly fitted or top-dose-only effect, or effect the other way, or a change in a side signal; inactive = no such curve, though single readings can be large or run the other way; the % refers to the signal ratio; also: potency is read from the fitted curve at half-maximal effect; % is scaled to controls: 0 for no effect and ±100 for the full control effect
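TR-FRET readout: Ex 340 nm, 665/545 nm emission ratio, normalized to buffer-only (basal) and MBNL1-(CUG)12 controls. Complex of MBNL1-His with Biotin-(CUG)12, compounds 92 nM–58 uM, incubated 60 min at room temperature.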
KCNH2 WT inh: inhibitors of human wildtype KCNH2 potassium channel. AID 720551. activity change, % at 1.84 µM. Q12809. 340,000 tested, 0.37% active. U2OS, BacMam KCNH2, thallium flux FluxOr; stronger effect = lower value;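 active = maximum activity change below -70%; inconclusive = maximum activity change between -70% and -50%; inactive = maximum activity change above -50%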; also: % is scaled to controls: 0 for no effect and ±100 for the full control effect
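U2OS cells were transduced with wild-type KCNH2 virus (2.03 x 10^8 / mL) for 4 h at room temperature, then cultured overnight at 37 C. Thallium flux was read with FluxOr dye. Rate constants were normalized to DMSO controls.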
TRPV1 ag: human TRPV1 agonism. 320,000 tested, 0.19% active. TRPV1-expressing cells, Fluo-8 calcium influx, agonist mode. activation, % at 8.33 µM; in the data active = activation above about 80%; inconclusive = between about 30% and that limit; also: 0% is about no effect
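TRPV1-expressing cells were cultured overnight at 35.5C and loaded with Fluo-8 calcium dye for 40 to 90 min at room temperature. After a 10 s baseline, compound was added and calcium influx was read kinetically for 3 min (ex 480/em 520 nm).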
Active calls of the source: *; ? = inconclusive; . = no result shown. An excerpt weighted towards active compounds, which were near 1.3% of everything screened.

SMILES	TRPV1 potentiator	KCNH2 3.1 block	MBNL1 CUG block	KCNH2 WT inh	TRPV1 ag
O=C(NCCc1ccccn1)c1nc(Cn2ccc([N+](=O)[O-])n2)no1	5	-22	9%	4	11
Cc1ccc(-c2nc(CS(=O)(=O)CC(=O)NCCN3CCOCC3)c(C)o2)cc1	2	9	-4%	-187*	-1
CS(=O)(=O)N(CC(=O)N1CCOCC1)c1ccccc1Br	-3	11	-7%	2	1
COc1cc(NC(=O)c2ccc3c(SCC(=O)O)c4c(nc3c2)CCC4)cc(OC)c1OC	0	0	8%	-25	-1
O=C1/C(=C/c2ccccc2F)SC(=S)N1CCC(=O)N1CCCCC1CCO (configuration not stated)	10	10	?	-29	1
O=C(NC(=S)Nc1cc([N+](=O)[O-])ccc1Cl)c1ccccc1	-7	-154*	2%	-168*	8
O=C1OC(O)c2cccc3cccc1c23 (configuration not stated)	.	-71*	.	5	.
CC(=O)c1cccc(NC(=O)C(C)OC(=O)CCc2nc3ccccc3c(=O)[nH]2)c1 (configuration not stated)	.	-3	.	-2	.
COC(=O)C(Cc1csc2ccc(Cl)cc12)NC(=O)c1ccc(Cl)cc1 (configuration not stated)	-28	-12	.	0	22
Cc1ccc(C(=O)N/C(=C\c2cn(C)c3ccccc23)C(=O)NCCCn2ccnc2)cc1	19	9	10%	41	2
COc1ccccc1NC(=O)CN1CCN(CC(=O)Nc2ccc3c(c2)OCO3)CC1	-4	-40	-9%	-26	-1
CCOC(=O)C1(CCOc2ccccc2)CCN(Cc2ccc(C)o2)CC1	-18	-10	-13%	12	12
Cc1c(NC(=O)COc2cccc3c2OC(C)(C)C3)c(=O)n(-c2ccccc2)n1C	10	-107*	-9%	-1	-2
COc1cccc(-c2nc(CS(=O)(=O)CC(=O)Nc3cc(C)ccc3C)c(C)o2)c1	15	-7	-1%	-1	10
COc1cc(OC)c(OC)cc1CNC(=O)CCN1C(=O)c2cccc([N+](=O)[O-])c2C1=O	2	-6	?	1	-1
Cc1ccc(-c2csc(=S)[nH]2)cc1	-4	-78*	-5%	-5	1
C=CCOc1ccc(C2NC(=O)c3ccccc3O2)cc1OC (configuration not stated)	.	6	.	-75*	.
COc1ccccc1CNC(=O)CCC(=O)Nc1nnc(C(C)C)s1	-6	2	2%	4	4
Cn1cnc(C(=O)NCc2ccccc2)c1C(=O)NCc1ccccc1	.	4	.	-2	.
O=C(OCC(=O)N1CCc2ccccc21)c1nc(Cl)ccc1Cl	6	7	-5%	-10	0
Cc1cccc(CCNS(=O)(=O)c2ccc(S(=O)(=O)N3CCC(C)CC3)cc2)c1	.	-79*	.	-6	.
CC(=O)Nc1ccc(Nc2ncnc3c2cnn3-c2ccc(C)cc2C)cc1	-17	0	-1%	-12	87*
COc1ccc(Cn2nnnc2C(c2ccc(C)cc2)N2CCN(C3CCCC3)CC2)cc1 (configuration not stated)	6	-73*	-8%	16	0
Cc1ccc2nc(CCCc3nc4ccc(C)cc4[nH]3)[nH]c2c1	5	-79*	-8%	13	2
Cc1cnn(-c2cc(N/N=C/c3ccccc3Cl)ncn2)c1	-14	-7	-9%	-247*	-1
SMILES	TRPV1 potentiator	KCNH2 3.1 block	MBNL1 CUG block	KCNH2 WT inh	TRPV1 ag
CC1=CC(C)(C)NC(=S)N1c1ccc(C)cc1C	-2	10	-2%	-101*	2
Cc1ccc(Nc2nc(N)nc(CN3CCN(Cc4ccc5c(c4)OCO5)CC3)n2)cc1	-7	-80*	-8%	-44	-1
S=c1nc(-c2ccccc2)[nH]c2ccc(Br)cc12	2	0	11%	-73*	1
C(#CC12CC3CC(CC(C3)C1)C2)CN1CCOCC1	-22	3	-7%	-103*	?
COC(=O)c1ccc(CN2CCC(CO)(CCOc3ccccc3)CC2)cc1	0	-97*	-1%	-5	4
CCOc1ccc(C(=O)Nc2ccccc2N2CCN(C(=O)c3ccccc3)CC2)cc1[N+](=O)[O-]	-1	-104*	-2%	-92*	8
CCOC(=O)c1ccc(NC(=O)c2ncn3c2C(=O)N[C@H](C)C3)cc1	.	1	.	-1	.
CC(CN1CCN(C)CC1)OC(=O)c1cccc(F)c1 (configuration not stated)	-7	8	-7%	-5	-3
N#Cc1cn(-c2cccc(C(F)(F)F)c2)c(=O)[nH]c1=O	-11	19	0%	4	-2
O=C(CSc1ccc(Cl)cc1)Nc1ccccc1N1CCN(C(=O)c2ccc(Cl)cc2)CC1	27	-41	?	3	4
Cc1ccc(CNC(=O)COC(=O)Cn2nc(C)c([N+](=O)[O-])c2C)cc1	-27	.	-1%	-30	8
c1ccc(CN2CCN(c3nc4ccccc4c4ccccc34)CC2)cc1	-6	-24	3%	-2	18
Cc1cc(O)c(C=Nc2ccc(Cl)cn2)c(=O)o1	7	-15	15%	34	-1
CCOC(=O)C1(CCOc2ccccc2)CCN(Cc2ccc(OC)c(COC)c2)CC1	1	?	-5%	-3	1
CCCCc1ccc(/C(C)=N/Nc2cc(N3CCOCC3)nc(C)n2)cc1	13	-82*	0%	8	-2
CCOC(=O)c1ccccc1NC(=O)CN(c1ccc(OCC)cc1)S(C)(=O)=O	8	.	-2%	.	-3
Cc1nc(CNS(=O)(=O)c2cc(F)ccc2F)cs1	24	-181*	-2%	-8	-3
CN(C)C1=NCCN1CCCC1CCCCC1	?	-28	.	-2	-1
Cc1cc(C)nc(N2CCCC(C(=O)Nc3ccc4c(c3)OCO4)C2)n1 (configuration not stated)	7	-3	9%	7	83*
CCCCCC(=O)NC(NC(=S)N1CCOCC1)C(Cl)(Cl)Cl (configuration not stated)	-8	0	-15%	-2	83*
CC(C)c1ccc(NC2CCCN(C(=O)CN3CCCC3=O)C2)cc1 (configuration not stated)	-16	4	-1%	6	?
CN(C)Cc1c(C(=O)N/N=C/c2ccc(OCc3c(F)cccc3Cl)cc2)nnn1-c1nonc1N	11	-86*	-10%	-29	3

Screening data: PubChem, National Center for Advancing Translational Sciences (NCATS)
